Sampled rows, rich in hits. Any-hit rate of the full collection: about 1.6%.
KCNQ2 enhance = potentiators of rat KCNQ2 potassium channel | 0.54% of 310,000 active | Potassium voltage-gated channel subfamily KQT member 2 (Rattus norvegicus), O88943 | AID 2239, 2010 | B-score at 10 µM | CHO-K1 KCNQ2, FluxOR thallium flux fluorescence; hits give high values;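 active = fluorescence ratio B-score at least 3 SD of library B-scores, with initial fluorescence B-score within 3 of them, cut at about 5.3 in these data; same plate scores as AID 2156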;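 also: B-score of peak minus minimum over baseline fluorescence ratio after K+ and Tl+ stimulus; positive B-score means potentiation of KCNQ2 with more thallium influx and brighter signal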
KCNQ2 block = rat KCNQ2 potassium channel inhibitors, primary screen, cell-based, CHO-K1, FluxOR thallium flux, B-score; AID 2156, 2009; 1.1% of 310,000 active; B-score at 10 µM; 20 min; hits give low values;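 active = fluorescence ratio B-score at most minus 3 library SDs, with starting brightness B-score within 2 library SDs, cut at about -5.5 in these data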
Kir21 confirm = mouse Kir2.1 channel blockers, retest, confirmation, cell-based, FluxOR thallium flux, duplicate. Kir2.1-expressing cells, FluxOR thallium flux fluorescence; hits give low values. 41% of 2,300 active. Tl flux remaining, % of negative control (hits give low values), % at 10 µM. shares compounds with KCNQ2 enhance. AID 2032, 2009;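 active = Primary-screen hit whose thallium flux fell at least 3 control SD below untreated wells in both duplicates, with normal baseline fluorescence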;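 also: 0% = blank wells without stimulus and 100% = stimulated no-compound controls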
HEK293 ctr = alters thallium flux in parental HEK293 cells, Kir2.1 counter-screen; FluxOR thallium flux fluorescence; 0% = unstimulated blank wells; 19% of 2,300 active; AID 2105; shares compounds with KCNQ2 enhance; FluxOR signal as % of negative control (100 = no effect), % at 10 µM;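 active = dye signal at least 3 control SD above or below untreated wells in both duplicates, raw fluorescence within 3, either direction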;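 also: percent is based on the flux ratio of peak minus minimum fluorescence over baseline F0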
CHO-K1 ctr = nonspecific thallium flux increase in parental CHO-K1, confirmation, counter-screen for KCNQ2 potentiator project, cell-based, FluxOR thallium flux, duplicate; shares compounds with KCNQ2 enhance; parental CHO-K1 cells, FluxOR thallium flux fluorescence; zero = vehicle mean+3SD, 100% = vehicle-minus-blank window; activity increase over 3SD of controls, % at 10 µM; 43% of 1,200 active; AID 2282, 2010;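 active = signal rise of at least 3 SD above the untreated control mean, in both duplicate wells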;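 also: counter screen of KCNQ2 potentiator hits so any rise reflects channel-independent effects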
KCNQ1 pot spec = human KCNQ1 channel potentiation off-target, confirmation, selectivity assay for KCNQ2 potentiator project, cell-based, CHO, FluxOR thallium flux. shares compounds with KCNQ2 enhance. CHO KCNQ1 stable, FluxOR thallium flux fluorescence; beyond 3SD, as % of vehicle-control signal. activation over 3SD threshold, % at 10 µM. 28% of 1,200 active;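 active = fluorescence ratio rise of at least 3 SD of vehicle wells above their mean, in both replicate wells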;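 also: 0% = vehicle mean plus 3 SD and 100% = vehicle minus unstimulated blank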
Target sequence (P51787 whole entry, looked up): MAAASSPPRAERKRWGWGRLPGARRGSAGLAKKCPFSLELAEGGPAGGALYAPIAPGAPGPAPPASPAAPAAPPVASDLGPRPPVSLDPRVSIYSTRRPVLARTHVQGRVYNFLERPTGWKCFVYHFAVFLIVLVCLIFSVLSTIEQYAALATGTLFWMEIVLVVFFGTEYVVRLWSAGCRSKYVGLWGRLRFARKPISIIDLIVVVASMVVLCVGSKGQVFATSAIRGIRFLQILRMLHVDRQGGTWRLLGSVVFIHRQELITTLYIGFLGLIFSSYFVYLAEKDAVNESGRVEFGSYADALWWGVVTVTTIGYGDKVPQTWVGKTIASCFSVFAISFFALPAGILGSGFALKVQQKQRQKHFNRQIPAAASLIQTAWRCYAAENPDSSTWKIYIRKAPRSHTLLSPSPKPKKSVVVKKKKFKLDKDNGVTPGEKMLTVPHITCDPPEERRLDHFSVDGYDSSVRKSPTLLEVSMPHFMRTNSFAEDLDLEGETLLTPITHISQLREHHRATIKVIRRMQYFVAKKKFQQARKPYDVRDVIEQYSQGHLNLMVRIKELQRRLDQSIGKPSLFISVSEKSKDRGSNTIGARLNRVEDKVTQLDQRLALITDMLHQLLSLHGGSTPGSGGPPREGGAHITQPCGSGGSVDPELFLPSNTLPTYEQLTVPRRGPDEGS
KCNQ2 pot confirm = rat KCNQ2 channel potentiators, confirmation, cell-based, CHO, FluxOR thallium flux, duplicate; shares compounds with KCNQ2 enhance; CHO-KCNQ2 cells, FluxOR thallium flux fluorescence; potentiation, less the hit threshold, % at 10 µM; 68% of 1,200 active; AID 2287, 2010;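 active = fluorescence ratio rising 3 SD or more over the vehicle control mean in both replicates, plus primary screen hit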;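 also: peak minus minimum thallium fluorescence divided by baseline after K/Tl stimulus; 0% = vehicle mean plus 3 SD and 100% = vehicle minus unstimulated blank difference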
Kir2-1 sel = mouse Kir2.1 channel activation off-target, confirmation, selectivity assay for KCNQ2 potentiator project, cell-based, HEK293, FluxOR thallium flux. AID 2345, 2010. shares compounds with KCNQ2 enhance. activity over 3SD threshold, % at 10 µM. HEK293 Kir2.1, FluxOR thallium flux fluorescence. 2% of 1,200 active;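 active = fluorescence ratio rise of at least 3 SD above the vehicle-control mean, seen in both replicates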;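 also: 0% = vehicle mean plus 3 SD and 100% = vehicle minus no-stimulus blank window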
KCNQ2 W236L MoA = potentiators of retigabine-insensitive KCNQ2 W236L, mechanism study for KCNQ2 potentiator project, cell-based, rat KCNQ2 W236L, CHO, automated patch clamp; 10% of 940 active; current increase over 3SD of negative controls (%), hits give high values, % at 25 µM; automated patch clamp current; shares compounds with KCNQ2 enhance; AID 2558, 2010;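 active = current increase at least 3 SD of the untreated controls above them in both duplicate recordings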
* = called active by the depositor.

How did O=c1nc(SCc2c(F)cccc2Cl)nc(-c2ccc(Cl)cc2)[nH]1 do in these assays?
KCNQ2 enhance: 2.9; KCNQ2 block: inactive

Results for COc1ccc(OC)c(NC(=O)NC2CCCCCCC2)c1 ?
KCNQ2 enhance: 12*; KCNQ2 block: inactive; Kir21 confirm: inactive; HEK293 ctr: inactive; CHO-K1 ctr: -15; KCNQ1 pot spec: -28; KCNQ2 pot confirm: 3.5*; Kir2-1 sel: -42; KCNQ2 W236L MoA: inactive

What do the screens show for `CN(C)CCN1C(=O)c2oc3ccccc3c(=O)c2C1c1cccc(Br)c1` (centres undefined)?
KCNQ2 block: inactive

Results for Cc1onc(-c2ccccc2)c1C(=O)N/N=C/c1cc2c(cc1Cl)OCO2 ?
KCNQ2 enhance: 0.04; KCNQ2 block: inactive

What do the screens show for `Cc1ccc(CNC(=O)NCc2ccccc2)cc1`?
KCNQ2 enhance: 1.7; KCNQ2 block: inactive

What do the screens show for `CCCCCCCCCn1c2c(c(=N)c3c1CCC3)CCCC2`?
KCNQ2 enhance: 19*; KCNQ2 block: inactive; Kir21 confirm: 9.0%*; HEK293 ctr: inactive; CHO-K1 ctr: 39*; KCNQ1 pot spec: -4; KCNQ2 pot confirm: -88; Kir2-1 sel: -114; KCNQ2 W236L MoA: inactive

How did CCOC(=O)Cc1nn(Cc2nc(-c3ccc(C#N)cc3)cs2)c(=O)c2ccccc12 do in these assays?
KCNQ2 block: inactive

What do the screens show for `C=CCN(CC=C)C(=S)NC(=O)/C=C/c1ccccc1`?
KCNQ2 enhance: 0.7; KCNQ2 block: inactive

Results for CCC(C)c1ccc(NC(=O)c2ccco2)cc1 (centres undefined) ?
KCNQ2 enhance: 12*; KCNQ2 block: inactive; Kir21 confirm: inactive; HEK293 ctr: inactive; CHO-K1 ctr: 26*; KCNQ1 pot spec: -10; KCNQ2 pot confirm: 38*; Kir2-1 sel: -12; KCNQ2 W236L MoA: inactive

What do the screens show for `O=C(OCC(=O)N1c2ccccc2Sc2ccccc21)C1CC(=O)N(Cc2ccco2)C1` (centres undefined)?
KCNQ2 block: inactive

How did O=[N+]([O-])c1ccccc1Nc1cccnc1 do in these assays?
KCNQ2 enhance: 0.62; KCNQ2 block: inactive

How did COc1ccc(/C=C/C(=O)NC(=S)NCC2CCCO2)cc1 (centres undefined) do in these assays?
KCNQ2 enhance: 0.3; KCNQ2 block: inactive

Results for COc1ccc(-c2ccc(CCC(=O)O)n2CC(=O)Nc2ccccc2C)cc1 ?
KCNQ2 block: inactive

How did c1csc(-c2nc(CN3CCSCC3)cs2)c1 do in these assays?
KCNQ2 block: inactive

What do the screens show for `COc1ccc(CCN(C)C(=O)c2oc3ccccc3c2C)cc1OC`?
KCNQ2 enhance: 0.42; KCNQ2 block: inactive; Kir21 confirm: 38%*; HEK293 ctr: inactive

How did O=C(Cc1cccc(F)c1F)NC1CCCN(Cc2ccc(Cl)cc2)C1 (centres undefined) do in these assays?
KCNQ2 enhance: 6.2*; KCNQ2 block: inactive; Kir21 confirm: inactive; HEK293 ctr: 218%*; CHO-K1 ctr: 116*; KCNQ1 pot spec: -15; KCNQ2 pot confirm: 16*; Kir2-1 sel: -50; KCNQ2 W236L MoA: inactive

Results for COc1cc(CC(=O)NC2CCCc3ccccc32)cc(OC)c1OC (centres undefined) ?
KCNQ2 enhance: 0.39; KCNQ2 block: inactive

How did Cc1cc(C)nc(NC2=NCCN2C(=S)Nc2ccc(C)c(C)c2)n1 do in these assays?
KCNQ2 block: inactive

Results for C/C(N)=C(/C#N)C(=O)CSc1nc2ccccc2c(=O)n1Cc1ccc(F)cc1 ?
KCNQ2 enhance: 5.5*; KCNQ2 block: inactive; Kir21 confirm: inactive; HEK293 ctr: 167%*; CHO-K1 ctr: -8; KCNQ1 pot spec: 16*; KCNQ2 pot confirm: 3.4*; Kir2-1 sel: -37; KCNQ2 W236L MoA: inactive

What do the screens show for `Cc1cc(OCC(O)CN2CCc3ccccc3C2)cc(C(C)C)c1` (centres undefined)?
KCNQ2 block: inactive; Kir21 confirm: 53%*; HEK293 ctr: inactive

Results for COc1cccc(NC(=O)Nc2ccncc2)c1 ?
KCNQ2 enhance: 0.23; KCNQ2 block: inactive

How did O=C(Nc1ccc(Br)cc1)c1ccc(N2C(=O)C3CC=C(Cl)CC3C2=O)cc1 (centres undefined) do in these assays?
KCNQ2 block: inactive

What do the screens show for `C=CCn1c(SCc2ccccc2C#N)nnc1-c1cc(Br)ccc1O`?
KCNQ2 block: inactive; Kir21 confirm: inactive; HEK293 ctr: inactive

How did CCc1nc(SCC(=O)N2CCCCC2)c2c(=O)n(C)c(=O)n(C)c2n1 do in these assays?
KCNQ2 enhance: 9.1*; KCNQ2 block: inactive; Kir21 confirm: inactive; HEK293 ctr: inactive; CHO-K1 ctr: -21; KCNQ1 pot spec: -20; KCNQ2 pot confirm: 42*; Kir2-1 sel: -13; KCNQ2 W236L MoA: inactive

How did Cc1c(N2C(=O)/C(=C\c3ccccc3O)SC2=S)c(=O)n(-c2ccccc2)n1C do in these assays?
KCNQ2 enhance: 18*; KCNQ2 block: inactive; Kir21 confirm: inactive; HEK293 ctr: 343%*; CHO-K1 ctr: 114*; KCNQ1 pot spec: -13; KCNQ2 pot confirm: 40*; Kir2-1 sel: -7; KCNQ2 W236L MoA: inactive

How did CCOC(=O)C1=C(N)OC2=C(C(=O)CC(C)(C)C2)C1c1ccoc1 (centres undefined) do in these assays?
KCNQ2 enhance: 0.89; KCNQ2 block: inactive

What do the screens show for `COc1c(C)cc(C(=O)C2CCCN(Cc3ccc(Oc4ncccn4)cc3)C2)cc1C` (centres undefined)?
KCNQ2 block: inactive

How did CC1(C)CN(C(Cc2ccccc2)C(N)=O)C1=O (centres undefined) do in these assays?
KCNQ2 block: inactive

What do the screens show for `O=C(CN(C1CCCCC1)S(=O)(=O)c1ccccc1)N1CCCC1`?
KCNQ2 block: inactive

What do the screens show for `CC1CCc2c(sc3[nH]c(=S)n(C)c(=O)c23)C1` (centres undefined)?
KCNQ2 enhance: 20*; KCNQ2 block: inactive; Kir21 confirm: inactive; HEK293 ctr: 396%*; CHO-K1 ctr: 54*; KCNQ1 pot spec: -19; KCNQ2 pot confirm: 69*; Kir2-1 sel: -9; KCNQ2 W236L MoA: inactive

What do the screens show for `O=C(CSc1nnc(NC(=O)c2ccco2)s1)Nc1ccc(F)cc1F`?
KCNQ2 block: inactive

Results for Cc1cccc(C)c1NC(=O)CN1C(=O)COc2ccccc21 ?
KCNQ2 block: inactive
